According to ChEMBL document CHEMBL3988442, “University of Dundee, Small-Polar-MMV Screening Library” (2021):
Out of some 65,000 compounds screened, about 65 (0.1%) showed an effect of 50% or more. The list comes from a sample in which strong results are over-represented; it also holds similar structures and randomly drawn compounds.

molecular target: Tryptophan--tRNA ligase (Mycobacterium tuberculosis (strain ATCC 25618 / H37Rv)) (UniProt P9WFT3); test: Biochemical assay for Mt-TrpRS; type: functional; set-up: scale not given: direction of the effect not stated beside the values; details: 10 µM
Sequence (P9WFT3 whole entry): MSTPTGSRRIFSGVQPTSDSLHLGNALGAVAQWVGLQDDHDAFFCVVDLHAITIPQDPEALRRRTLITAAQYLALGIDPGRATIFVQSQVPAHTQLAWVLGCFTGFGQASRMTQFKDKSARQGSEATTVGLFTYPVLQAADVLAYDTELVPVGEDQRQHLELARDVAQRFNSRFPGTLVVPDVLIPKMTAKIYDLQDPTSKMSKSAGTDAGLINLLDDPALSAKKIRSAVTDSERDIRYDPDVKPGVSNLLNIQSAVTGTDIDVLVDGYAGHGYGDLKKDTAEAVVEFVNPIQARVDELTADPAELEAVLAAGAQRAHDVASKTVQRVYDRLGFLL

Row | SMILES | Percent Effect [%]
1 | CCN(CC1CCOC1)C(=O)c1cc(F)ccc1N1CCN(C)CC1 (configuration not stated) | 68.2
2 | Cc1nn(C)c(C)c1C1CCCN1C(=O)c1ccc(Cl)o1 (configuration not stated) | 0
3 | CC(C)c1nc(CN2CCC(c3ccnn3CCO)CC2)no1 | 61.5
4 | Cc1cc(C)n(CC2CCCN2C(=O)c2c(C)noc2C)n1 (configuration not stated) | 66.8
5 | NC[C@H]1CC[C@H](c2c(C(N)=O)sc3ccccc32)CC1 | -6.86
6 | Cc1ccc(CN2CC(C(=O)NC(C)C)C3(CCOCC3)C2)s1 (configuration not stated) | 0.402
7 | c1cc(CNCC2CNc3ccnn3C2)cc(Cn2cccn2)c1 (configuration not stated) | 2.73
8 | COCCc1noc(CN(C)C2CCCN(c3cccnn3)C2)n1 (configuration not stated) | 67.5
9 | Cc1ncsc1C(=O)NC1CCN(CCC(N)=O)CC1 | 0.56
10 | Fc1cnc(N2CC[C@@H]3O[C@H](COCc4ccccn4)CC[C@@H]32)nc1 | -3.79
11 | c1ccc(Cc2nnc(CN3CCCCC3Cn3cncn3)o2)cc1 (configuration not stated) | -0.0684
12 | Cc1nnc2n1CCN(CC(=O)N1CCc3ccccc3C1)C2 | 18.8
13 | Cc1ncoc1C(=O)N1C[C@H]2CCC[C@@]2(COCC2CCOCC2)C1 | -1.66
14 | COc1cccc(OC)c1CNC(Cc1ccsc1)c1ccc(C)cn1 (configuration not stated) | -1.02
15 | CCn1c(SC)nnc1C1CCN(C(=O)N2CCCC2)CC1 | -3
16 | Cc1ccc(N2C[C@@H]3CN(C(=O)c4ccccc4)CCO[C@@H]3C2)nn1 | 12.7

Row | SMILES | Percent Effect [%]
17 | O=C(c1ccccn1)N1C[C@@H]2CC[C@H](C1)N(C(=O)CCN1CCCC1)C2 | 4.71
18 | O=S1(=O)CCC(N(Cc2nc3ccccc3o2)Cc2cccs2)C1 (configuration not stated) | 57
19 | CCc1nc(CN(C)C2CCCN(c3cccnn3)C2)no1 (configuration not stated) | 10.3
20 | CC[C@H]1CN2CC[C@H]1C[C@@H]2CNCc1ccc(OC(F)(F)F)cc1 | -0.828
21 | CCn1cnnc1CNC(=O)NC(C)c1cccs1 (configuration not stated) | -0.56
22 | CC(=O)N1CCN(C(=O)c2cc(C(C)C)no2)[C@H]2CS(=O)(=O)C[C@H]21 | -1.55
23 | Cc1cccc(CN2CCC[C@@H]3CN(C(=O)c4ccco4)C[C@@H]32)n1 | 0.174
24 | Cc1cc(CN2CCN(C(=O)NCc3ccoc3)CC2)no1 | -3.89
25 | CCC(CC)c1nnc(NC(=O)NC(C)Cn2cccn2)s1 (configuration not stated) | 69.6
26 | CCN(CCCNCc1c(C)nn(C)c1N(C)C)S(C)(=O)=O | -2.27
27 | c1ccc(-c2noc(CNC3CCCN(c4cccnn4)C3)n2)nc1 (configuration not stated) | 1.43
28 | Fc1ccc(-c2nc(CN3CCCC3Cn3cncn3)co2)cc1 (configuration not stated) | 53.9
29 | c1cnnc(N2CCCC(NCc3nc(-c4cccs4)no3)C2)c1 (configuration not stated) | -1.29
30 | Cc1ccc(CN(C)C(=O)CN2CCCC(Cn3cncn3)C2)cc1 (configuration not stated) | 11.8
31 | O=C(CC1CC1)N1CCC2(CC1)CN(Cc1cccnc1)C(=O)CO2 | -3.48
32 | CN(Cc1cccnc1)C[C@H]1OC[C@@H]2CCN(C(=O)C3CC3)C[C@@H]21 | -1.23
